Results published in PubChem BioAssay (NCATS).
Where “and” joins values, the source holds several entries; their conditions need not be identical. Equal values may be shown once. Records with an inconclusive call do not appear. Calls of active or inactive are those of the source. Calls follow the shape of the full dose curve.

Assay: Primary qHTS to identify inhibitors of SARS-CoV-2 cell entry (AID 1645846); also: nearly all actives have a fitted effect of over 45% in size
Details: SARS-CoV-2 pseudovirus cell entry assay, luminescence; activity change, negative = inhibition: at 57.1 µM (top of the series) unless noted
In short: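 Data are normalized to wells receiving SARS-CoV-2-S pseudoparticles and those given bald particles. Entry signal was luciferase luminescence in stable hACE2 Expi293F cells, 48 hr post-infection, after 1 hr compound pretreatment.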
Potency is read from the fitted curve at half-maximal effect.

Q: Which Potency does the source give for `N#Cc1cc2cc(CN3CCC(Nc4ncnc5sc(CC(F)(F)F)cc45)CC3)c(O)cc2n1Cc1cn[nH]c1` here?
A: The Potency was 17.8 µM (active).

Q: For `COc1ccc(N(C)c2nc(C)nc3ccccc23)cc1`, which activity change, negative = inhibition is on record?
A: Its activity change, negative = inhibition is -80.5%.

Q: For `CC(C)=CCC/C(C)=C/CC/C(C)=C/CSc1ccccc1C(=O)O`, which activity change, negative = inhibition is on record?
A: The activity change, negative = inhibition was -15.6%.

Q: Which activity change, negative = inhibition does the source give for `O=C(/C=C/c1ccc(CN(CCO)CCc2c[nH]c3ccccc23)cc1)NO` here?
A: The activity change, negative = inhibition was -7.55%.

Q: Which Potency does the source give for `COc1cc2c(NC3CCN(C4CCCCC4)CC3)nc(N3CCCN(C(C)C)CC3)nc2cc1OCCCN1CCCCC1` here?
A: The Potency was 11.2 µM (active).

Q: With `NS(=O)(=O)c1ccc(S(=O)(=O)Nc2cccc3c(Cl)c[nH]c23)cc1` as the molecule, how does the activity change, negative = inhibition read?
A: Its activity change, negative = inhibition is -3.77%.

Q: For `COC1CC(C(=O)c2ccc3c(N)ncc(-c4ccc(-c5cnn(C)c5)cc4)c3n2)C1` (stereo unspecified), which Potency is on record?
A: Its Potency is 8.91 µM (active).

Q: For `C[C@@H]1COCCN1c1cc(C2(S(C)(=N)=O)CC2)nc(-c2ccnc3[nH]ccc23)n1` (stereo partly specified), which Potency is on record?
A: Its Potency is 10 µM (active).

Q: Which activity change, negative = inhibition does the source give for `Cc1ccc(NC(=O)c2ccc(CN3CC[C@H](N(C)C)C3)c(C(F)(F)F)c2)cc1Nc1nccc(-c2cncnc2)n1` here?
A: The activity change, negative = inhibition was -12% [at 27.1 µM].

Q: With `CCOC(=O)CCNc1cc(N2CCc3ccccc3CC2)nc(-c2ccccn2)n1` as the molecule, how does the activity change, negative = inhibition read?
A: The activity change, negative = inhibition was -97.3%.

Q: Which activity change, negative = inhibition does the source give for `CNCCCOc1cc(F)c(-c2c(Cl)nc3ncnn3c2N[C@@H](C)C(F)(F)F)c(F)c1` here?
A: Its activity change, negative = inhibition is -85.4%.

Q: For `CN(C)CCNC(=O)NC[C@H]1CC[C@@H]2[C@H](O1)c1cc(C(F)(F)F)ccc1N[C@H]2c1ccccc1`, which Potency is on record?
A: Its Potency is 25.1 µM (active).

Q: For `CC[C@@H](C)Nc1cc(C(=O)NC2CC3CCC(C2)N3c2ccc(C(=O)C3CC3)cn2)c(C)cc1C(N)=O` (stereo partly specified), which Potency is on record?
A: The Potency was 1 µM (active).

Q: Which Potency does the source give for `CC1(C)C(N(O)C(=O)Nc2ccc(Cl)cc2)N(c2ccc(Cl)cc2)C(=O)N1CC(=O)N/N=C/C=C/c1ccc([N+](=O)[O-])o1` (stereo unspecified) here?
A: The Potency was 17.8 µM (active).

Q: Which “outcome” value does the source give for `COc1cc(C)[nH]c(=O)c1CN1CCc2c(Cl)cc([C@H](OC)C3COC3)c(Cl)c2C1=O` here?
A: Its value is “inactive”.

Q: Which activity change, negative = inhibition does the source give for `Nc1nc2c(c(=O)[nH]1)N1CN(c3ccc(C(=O)N[C@@H](CCC(=O)O)C(=O)O)cc3)CC1CN2` (stereo partly specified) here?
A: Its activity change, negative = inhibition is -83.8%.

Q: With `CCN(CC)CCNC(=O)c1c(C)[nH]c(/C=C2/C(=O)Nc3ccc(-c4csc(-c5ccccc5)n4)cc32)c1C` as the molecule, how does the Potency read?
A: The Potency was 22.4 µM (active).

Q: With `C[C@]12CC[C@H](O)C[C@H]1CCC1C2CC[C@]2(C)[C@@H](c3ccc(=O)oc3)C[C@H]3O[C@]132` (stereo partly specified) as the molecule, how does the Potency read?
A: Its Potency is 7.08 µM (active).

Q: For `Cc1ccc(S(=O)(=O)Cc2nc(-c3ccc(C(=O)NCc4cccnc4)cc3)oc2C)cc1`, which activity change, negative = inhibition is on record?
A: Its activity change, negative = inhibition is -96.2%.

Q: With `O=C(NO)c1cnc(NC2(c3cccc(F)c3)CCCCC2)nc1` as the molecule, how does the Potency read?
A: The Potency was 28.2 µM (active).

Q: With `C=C1C(=O)O[C@@H]2[C@H]3O[C@]3(C)CC/C=C(\C)CC[C@@H]12` as the molecule, how does the Potency read?
A: Its Potency is 22.4 µM (active).

Q: For `CCc1c(-c2ccccc2C)nc2c(C#N)c[nH]n2c1=O`, which activity change, negative = inhibition is on record?
A: The activity change, negative = inhibition was -14.3%.

Q: With `N#C/C(=C1/Nc2ccccc2S1)c1ccnc(OCc2ccc(CN3CCOCC3)cc2)n1` as the molecule, how does the activity change, negative = inhibition read?
A: The activity change, negative = inhibition was -97.6%.

Q: Which “outcome” value does the source give for `Cc1c(F)cccc1NC(=O)Nc1ccc(Cl)c(S(=O)(=O)[C@H]2CCCNC2)c1O` here?
A: The value was “inactive”.

Q: With `COc1cc2c3c(n(CCCNCCO)c(=O)c2cc1OC)-c1cc2c(cc1C3=O)OCO2` as the molecule, how does the activity change, negative = inhibition read?
A: Its activity change, negative = inhibition is -96.5%.

Q: For `C=CC(=O)N1CC/C(=C\c2ccc(F)c([N+](=O)[O-])c2)C(=O)/C(=C/c2ccc(F)c([N+](=O)[O-])c2)C1`, which Potency is on record?
A: Its Potency is 0.891 µM (active).

Q: For `CCCCN(CCCC)C(=O)CN1C[C@H](c2ccc3c(c2)OCO3)[C@@H](C(=O)O)[C@@H]1c1ccc(OC)cc1`, which activity change, negative = inhibition is on record?
A: Its activity change, negative = inhibition is -74.4%.

Q: With `Cn1cc(/C=C2\C(=O)Nc3cccnc32)c2ccccc21` as the molecule, how does the activity change, negative = inhibition read?
A: The activity change, negative = inhibition was -43.1%.

Q: Which Potency does the source give for `COc1ccc(-c2ccc3c(N4CCOC[C@@H]4C)nc(N4CCOC[C@@H]4C)nc3n2)cc1CO` here?
A: Its Potency is 1 µM (active).

Q: For `CNC(=O)c1ccc(Nc2ncc(C(F)(F)F)c(NCc3nccnc3N(C)S(C)(=O)=O)n2)cc1`, which Potency is on record?
A: The Potency was 0.891 µM (active).

Q: For `C[C@H](NC(=O)[C@H]1NCC[C@@H]1O)c1ccc(-c2noc(CCC3CCCC3)n2)cc1`, which activity change, negative = inhibition is on record?
A: The activity change, negative = inhibition was -92.1%.

Q: Which activity change, negative = inhibition does the source give for `Cc1c[nH]c2ncnc(N3CCC(CN)(C(=O)Nc4cccc(OC(=O)N(C)C)c4)CC3)c12` here?
A: Its activity change, negative = inhibition is -8.16% and -70.1%.

Q: Which Potency does the source give for `CN1CCCN(C(=O)c2cccc(-c3ccc(/C=C4/C(=O)Nc5ccc(Cl)cc54)o3)c2)CC1` here?
A: The Potency was 1 µM (active).

Assay: VSVG counterscreen qHTS to identify inhibitors of SARS-CoV-2 cell entry (AID 1645847); also: nearly all actives have a fitted effect of over 65% in size; as to activity change, negative = inhibition: % is scaled to controls: 0 for no effect and ±100 for the full control effect
Details: VSV-G pseudotyped particle entry, luciferase; series mostly up to 57.2 µM; activity change, negative = inhibition: at the top concentration
In short: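 Counterscreen using VSV-G (not spike) pseudotyped MLV particles on ACE2-expressing Expi293F cells after 1 h compound preincubation; infection ran 48 h at 37 °C. Data normalized to VSV-G PP and bald-PP wells.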

Q: For `COc1ccc(N(C)c2nc(C)nc3ccccc23)cc1`, which Potency is on record?
A: The Potency was 4.82 µM (active).

Q: With `COC1CC(C(=O)c2ccc3c(N)ncc(-c4ccc(-c5cnn(C)c5)cc4)c3n2)C1` (stereo unspecified) as the molecule, how does the “activity change, negative = inhibition” value read?
A: Its value is -54% (inactive).

Q: With `Nc1nc(-c2nn(Cc3ccccc3F)c3ncccc23)ncc1C1CC1` as the molecule, how does the Potency read?
A: Its Potency is 12.1 µM (active).

Q: Which Potency does the source give for `CNC(=O)c1cccc(-c2ccc3c(N4CCOC[C@@H]4C)nc(N4CCOC[C@@H]4C)nc3n2)c1` here?
A: The Potency was 2.71 µM (active).

Q: With `O=C1NC(=O)C(c2cnc3ccccn23)=C1c1cn2c3c(cc(F)cc13)CN(C(=O)N1CCCCC1)CC2` as the molecule, how does the Potency read?
A: Its Potency is 0.152 µM (active).

Q: Which Potency does the source give for `CNCCCOc1cc(F)c(-c2c(Cl)nc3ncnn3c2N[C@@H](C)C(F)(F)F)c(F)c1` here?
A: The Potency was 0.121 µM (active).

Q: Which Potency does the source give for `CN(C)CCN1C(=O)c2cccc3cc(NC(N)=O)cc(c23)C1=O` here?
A: Its Potency is 12.1 µM (active).

Q: Which Potency does the source give for `Nc1nc2c(c(=O)[nH]1)N1CN(c3ccc(C(=O)N[C@@H](CCC(=O)O)C(=O)O)cc3)CC1CN2` (stereo partly specified) here?
A: The Potency was 3.41 µM (active).

Q: With `C=CC(=O)N1CC[C@@H](Oc2nc(Nc3ccc(N4CCC(N5CCN(C)CC5)CC4)cc3)c(C(N)=O)nc2CC)C1` as the molecule, how does the Potency read?
A: Its Potency is 5.27 µM (active).

Q: For `Cn1cc(/C=C2\C(=O)Nc3cccnc32)c2ccccc21`, which Potency is on record?
A: Its Potency is 0.152 µM (active).

Q: With `COc1ccc(-c2ccc3c(N4CCOC[C@@H]4C)nc(N4CCOC[C@@H]4C)nc3n2)cc1CO` as the molecule, how does the Potency read?
A: The Potency was 0.429 µM (active).

Q: For `Cc1c[nH]c2ncnc(N3CCC(CN)(C(=O)Nc4cccc(OC(=O)N(C)C)c4)CC3)c12`, which “activity change, negative = inhibition” value is on record?
A: The value was -9.84% [at 114 µM] (inactive).

Q: Which Potency does the source give for `CC(=O)c1ccc2c(c1)c1cc(C(C)=O)ccc1n2CCNC(C)C` here?
A: The Potency was 0.136 µM (active).
